Out of some 340,000 compounds screened, about 2,100 (0.62%) were called active. Only a sample is shown. Potency and affinity values are given separately. Unmarked numbers belong to inactive results.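 The calls were made as follows: active = first-screen hits whose inhibition reached a set limit at any dose in the follow-up dose series; inconclusive = inhibition above the set first-screen limit but never retested; inactive = the rest.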

For the experiment, the target named is Rac GTPase-activating protein 1 (Homo sapiens) (UniProt Q9H0H5). The experiment is described as follows: blockers of MgcRacGAP-driven Rac1 GTP hydrolysis – biochemical, ADP Hunter fluorescence, primary and confirmatory, confirmation (AID 624330).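 Also: fluorescence reports GDP produced by GAP-driven GTP hydrolysis.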 To be noted: MgcRacGAP-stimulated Rac1 GTP hydrolysis, at 30 µM, stronger effect = higher value, GST-tagged Rac1 F28L mutant substrate.
Rac GTPase-activating protein 1 (Homo sapiens), sequence (Q9H0H5 whole entry, looked up): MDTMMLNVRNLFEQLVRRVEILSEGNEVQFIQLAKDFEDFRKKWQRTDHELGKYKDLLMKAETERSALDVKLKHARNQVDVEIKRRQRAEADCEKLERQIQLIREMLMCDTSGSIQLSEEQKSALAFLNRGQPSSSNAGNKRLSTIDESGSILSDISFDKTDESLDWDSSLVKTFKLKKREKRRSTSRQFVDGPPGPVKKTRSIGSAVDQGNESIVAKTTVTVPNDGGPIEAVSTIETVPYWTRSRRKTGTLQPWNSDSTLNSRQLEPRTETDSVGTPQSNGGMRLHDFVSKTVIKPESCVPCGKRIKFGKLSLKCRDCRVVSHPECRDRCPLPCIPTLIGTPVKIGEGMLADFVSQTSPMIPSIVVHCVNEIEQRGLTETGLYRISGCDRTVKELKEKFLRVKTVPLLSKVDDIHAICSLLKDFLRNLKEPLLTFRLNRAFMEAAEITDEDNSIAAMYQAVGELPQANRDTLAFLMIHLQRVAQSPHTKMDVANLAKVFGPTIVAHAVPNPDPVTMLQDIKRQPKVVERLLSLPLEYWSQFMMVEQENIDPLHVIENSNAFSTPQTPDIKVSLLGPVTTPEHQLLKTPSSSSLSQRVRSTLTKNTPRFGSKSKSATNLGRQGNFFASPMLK
A word on the inhibition: it is the relative decrease from the control value, in per cent. Consider `O=C(CSc1nnc(-c2cccnc2)o1)Nc1ccc(F)cc1`, for which the inhibition was 13.2%.

For `Clc1nc(-c2ccccc2)c2ccccc2n1`, the inhibition is 10.5%.

`CC(=O)c1cc(Cc2csc(C(C)=O)c2)cs1`: the inhibition is 1.28%.

In the case of `CN(C(=O)COC(=O)c1cccs1)c1c(N)n(Cc2ccccc2)c(=O)[nH]c1=O`, the inhibition is 4.09%.

For the compound `Cc1cc(=O)oc2c3c(cc(OCC(=O)NC(Cc4ccc(Cl)cc4)C(=O)O)c12)OC(C)(C)CC3` (configuration not stated), the inhibition is 6.3%.

For the compound `O=C(NCc1ccccc1)NC(=O)c1ccncc1`, the inhibition was 8.08%.

For the compound `O=C1NC(=S)NC1Cc1ccc(O)cc1` (configuration not stated), the inhibition is 7.3%.

Take `CCn1ccnc1CN1CCCCC1C(=O)Nc1ccc(Oc2cccnc2)cc1` (configuration not stated): the inhibition was 10.9%.

As to `Cc1cccc(CNc2ccc(S(=O)(=O)N3CCCCC3)cc2)c1`, the inhibition was 2.94%.

For the compound `CC(=O)Nc1ccc(NCc2cccs2)cc1`, the inhibition was 31.6%.

As to `O=C1CC(Nc2ccc(N3CCOCC3)cc2)C(=O)N1CCc1ccccc1` (configuration not stated), the inhibition is 14.7%.

For `O=C1CC(Nc2ccccc2)C(=O)N1Cc1ccccc1` (configuration not stated), the inhibition is 7.76%.

Consider `CC(=O)N1CCN(c2ccc(NC(=O)c3cccc(C)c3)cc2)CC1`, for which the inhibition was -9.43%.

For `O=C(O)c1ccc(NCc2cccs2)cc1`, the inhibition is -0.42%.

In the case of `CC1CCN(Cc2cc(=O)oc3ccc(C(C)C)cc23)CC1`, the inhibition was 5.26%.

For the compound `O=S(=O)(N/N=C1\CC(c2ccccc2)Oc2ccccc21)c1ccccc1` (configuration not stated), the inhibition was -7.41%.

With `COc1ccccc1CNC1CCN(Cc2ccccc2)CC1`, the inhibition is -3.78%.

Take `Fc1ccc(CNC2CCN(Cc3ccccc3)CC2)cc1`: the inhibition was -1.76%.

`Cc1cc(-c2ccccc2)nc(N/N=C/c2ccccc2)n1`: the inhibition was 4.11%.

In the case of `COc1ccc(/C=N/Nc2nc(C)cc(-c3ccccc3)n2)cc1OC`, the inhibition is 11.1%.

In the case of `C/C(=N\Nc1nc2ccccc2nc1C)c1ccccc1O`, the inhibition is -0.02%.

Take `Cc1cc(-c2ccccc2)nc(N/N=C/c2cccnc2)n1`: the inhibition is 3.86%.

`COc1ccc(O)c(/C=N/Nc2nc(C)cc(-c3ccccc3)n2)c1`: the inhibition was 3.11%.

`Cc1cc(-c2ccccc2)nc(N/N=C/c2ccccc2F)n1`: the inhibition is 2.38%.

For `Cc1cc(-c2ccccc2)nc(N/N=C/c2ccc([N+](=O)[O-])cc2)n1`, the inhibition is 6.88%.

Take `Oc1ccc(/C=N/Nc2ccccc2)cc1`: the inhibition was 12.9%.

In the case of `CCOC(=O)CN1C(=O)S/C(=C/c2ccc(C)o2)C1=O`, the inhibition was 13.6%.

Take `O=C(CN(CC1CCCO1)C(=O)CCC(=O)Nc1nccs1)NCC1CCCO1` (configuration not stated): the inhibition is -9.34%.

Turning to `O=C1CCc2cc(S(=O)(=O)Nc3cccc(F)c3)cc3c2N1CC3`, the inhibition is 4.84%.

As for `O=C(NCC(c1cccs1)N1CCOCC1)c1cc(S(=O)(=O)N2CCOCC2)c(Cl)cc1Cl` (configuration not stated), the inhibition is 2.31%.

In the case of `Cc1occc1-c1nnc(SCCCC(=O)c2ccc(F)cc2)n1C`, the inhibition was 14.1%.

In the case of `NNC(=S)NCCc1ccccc1`, the inhibition is 6.19%.

For the compound `CC(C(=O)Nc1ccccc1)N1CCN(c2ccccn2)CC1` (configuration not stated), the inhibition was 7.75%.

Regarding `CC(C(=O)N1CCc2ccccc21)N1CCN(c2ccccn2)CC1` (configuration not stated), the inhibition was 6.14%.

Turning to `O=C(CNC(=O)Cc1ccccc1)NCc1cccc(C(F)(F)F)c1`, the inhibition was 1.1%.

For `CCN(Cc1ccncc1)C(=O)c1cccs1`, the inhibition is -1.7%.

For `O=C(CC1CCCC1)N1CCCC(Nc2cccc(F)c2)C1` (configuration not stated), the inhibition is 7.36%.

For the compound `CC1CC(C)CN(C(=O)Cn2c(=O)n(CCCC(=O)NCc3ccco3)c(=O)c3sccc32)C1` (configuration not stated), the inhibition is 9.26%.

Take `CCOc1cc2c(cc1OCC)C(c1ccccc1)N(c1ccccc1)C(=O)C2` (configuration not stated): the inhibition was 1.91%.

For `CCN(CC)C(=O)CSc1nc2ccccc2c(=O)n1-c1ccccc1OC`, the inhibition is -9.96%.

As to `O=c1c2ccccc2nc(N/N=C/c2ccc(O)cc2)n1O`, the inhibition was 18.1%.

For the compound `C=CCn1c(C)nc2ccccc2c1=O`, the inhibition is 2.89%.

As to `COc1ccccc1-n1c(SCC(=O)N2CCOCC2)nc2ccccc2c1=O`, the inhibition was -0.91%.

Take `O=c1c2ccccc2nc(/C=C/c2ccc(O)cc2)n1CCc1ccccc1`: the inhibition was 4.64%.

Take `Cn1c(/C=C/c2ccccc2)nc2ccccc2c1=O`: the inhibition was 5.36%.

For `CCn1c(/C=C/c2ccccc2)nc2ccccc2c1=O`, the inhibition was 10.4%.

Turning to `CCn1c(/C=C/c2ccc(F)cc2)nc2ccccc2c1=O`, the inhibition is 8.84%.

Regarding `O=C(CSc1nncn1-c1ccccc1)Nc1ccccc1F`, the inhibition was 3.06%.

As for `COc1ccccc1/C=C/C(=O)OCC(=O)N1CCN(S(=O)(=O)c2ccc(C)cc2C)CC1`, the inhibition was 6.05%.

As for `CC(OC(=O)c1ccc(Cl)nc1)C(=O)Nc1ccc(S(=O)(=O)N2CCCC2)cc1` (configuration not stated), the inhibition was 4.67%.

For the compound `C[C@@]12C(=O)N(CC3CC3)CC(=O)N1[C@H](C1CC1)[C@@H]1C(=O)N(c3ccccc3)C(=O)[C@@H]12`, the inhibition was 7.67%.

Turning to `Cc1cc(C)n2c(SCC(=O)NCc3ccc4c(c3)OCO4)nnc2n1`, the inhibition is 11.5%.

As for `CSCCC(NC(=O)c1ccccc1Br)C(=O)N1CCN(C/C=C/c2ccccc2)CC1` (configuration not stated), the inhibition is 9.7%.

Take `COc1ccc(Cl)cc1NS(=O)(=O)N1CCOCC1`: the inhibition was 6.51%.

As for `COc1cc(OC)c(OC)cc1/C=N/NC(=O)CC1C(=O)NN=C1C` (configuration not stated), the inhibition was 4.43%.

As for `CC1C(=O)NN=C1C(=O)N/N=C/c1cccs1` (configuration not stated), the inhibition is 17.2%.

Turning to `CC1C(=O)NN=C1C(=O)N/N=C\C(Br)=C\c1ccccc1` (configuration not stated), the inhibition is 20.2%.

For `COc1ccc(/C=N\NC(=O)C2=NNC(=O)C2C)cc1` (configuration not stated), the inhibition is 13.9%.

Regarding `CC1C(=O)NN=C1C(=O)N/N=C/c1ccco1` (configuration not stated), the inhibition is 14.2%.

Turning to `COc1ccc(OC)c(/C=N/NC(=O)CC2C(=O)NN=C2C)c1` (configuration not stated), the inhibition was 3.85%.

With `CCOC(=O)C1C(=O)NC(C(=O)OCC)(C(=O)OCC)C1C(C)CC` (configuration not stated), the inhibition is 6.57%.

As for `CC1CCCC(NC(=O)COC(=O)/C=C/c2ccco2)C1C` (configuration not stated), the inhibition is 2.8%.

On to `CNCCCOc1cccc(OC(C)C)c1`, for which the inhibition was 16.9%.

In the case of `CCc1ccccc1N(C(=O)c1ccco1)C(C(=O)NC1CCCC1)c1cccnc1` (configuration not stated), the inhibition is 4.45%.

With `CN(CC(=O)NCC1CCCO1)S(=O)(=O)c1ccc(Br)cc1` (configuration not stated), the inhibition is 7.12%.

On to `C/C(N)=C(/C#N)C(=O)COC(=O)C1CCN(S(=O)(=O)c2cccs2)CC1`, for which the inhibition is -1.72%.

Regarding `CC(=O)Nc1ccc(C(=O)N2CCc3cc4c(cc3C2C)OCCCO4)cc1` (configuration not stated), the inhibition is 1.24%.

For `COC(=O)C[C@H]1C[C@@H]2c3cc(NC(=O)Nc4ccc(F)cc4)ccc3O[C@@H]2[C@@H](CO)O1`, the inhibition is 7.07%.

Consider `O=c1ccc(=O)n(-c2ccccc2)[nH]1`, for which the inhibition is 2.41%.

Regarding `O=c1[nH]n(-c2ccccc2)c(=O)c2ccccc12`, the inhibition is -1.66%.

Consider `O=C(O)CSCC(=O)Nc1ccc(C(=O)O)cc1`, for which the inhibition was 7.72%.

Regarding `COc1cc(CNCCO)ccc1OCCc1ccccc1`, the inhibition was 5.16%.

For `O=C(O)c1ccccc1Nc1ccccc1C(=O)O`, the inhibition was 2%.

Turning to `COc1cccc(Nc2ccccc2C(=O)O)c1`, the inhibition was 7.48%.

Take `CC(Oc1ccccc1)C(=O)Nc1cccc(F)c1` (configuration not stated): the inhibition is 3.1%.

As for `Cc1cc(N)cc(C)c1-c1c(Br)cc(N)cc1Br`, the inhibition was 10.2%.

With `Cc1cc(C)cc(N)c1`, the inhibition is 6.83%.

`O=C(CCC(=O)OCc1cccc([N+](=O)[O-])c1)Nc1ccccc1Cl`: the inhibition is 2.82%.

Turning to `COc1ccc(C(=O)NCCc2nnc3ccc(SCC(=O)NCc4ccc(F)cc4)nn23)cc1`, the inhibition is -0.6%.

In the case of `Cc1onc(-c2ccccc2Cl)c1C(=O)NNC(=O)c1nn(C)cc1Cl`, the inhibition was 1.82%.

For the compound `O=C(c1cc(COc2ccc(F)c(F)c2)on1)N1CCN(C/C=C/c2ccccc2)CC1`, the inhibition was -6.39%.

Consider `Nc1nc(N)c2cc(Sc3cccc(C(F)(F)F)c3)ccc2n1`, for which the inhibition is 5.58%.

As to `Nc1nc(N)c2cc(Sc3ccc(Cl)cc3)ccc2n1`, the inhibition is 11.7%.

Regarding `Cc1nc(Cc2nnc(SCC(=O)N3CCN(c4ccccc4)CC3)o2)cs1`, the inhibition was 5.08%.

As to `Cc1nc(Cc2nnc(SCC(=O)N3CCN(c4ccc(F)cc4)CC3)o2)cs1`, the inhibition is 0.95%.

On to `CC(C)(C)C(=O)Nc1nc(=S)ss1`, for which the inhibition is 11.6%.

As to `CC(=O)Nc1nc(=S)ss1`, the inhibition is 12.7%.

The record behind these values is PubChem BioAssay AID624330 (Southern Research Specialized Biocontainment Screening …, 2012).
